From PubChem BioAssay (Tox21)
“And” between values parts separate entries of the source, which are not always exact repeats. Equal entries are not always repeated. Inconclusive results are not listed. Entries that show only a call come without a potency. Values without a mark were called inactive. The source made the active and inactive calls. Calls follow the shape of the full dose curve.

Test: p53 small molecule agonists, cell-based qHTS assay with human liver microsomes: qHTS cell viability counter screen (AID 1963579); also: nearly all actives have a fitted effect of over 45% in size
Procedure, shortened: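 Viability of p53RE-bla cells is measured as CellTiter-Glo luminescence following a 16 h, 37 C incubation with compound, liver microsomes from human donors and NADPH.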
Potency is read from the fitted curve at half-maximal effect.

Row | Structure (SMILES) | Potency | activity change, negative = cytotoxicity
1 | CCOC(=O)OC(=O)OCC | inactive | –
2 | C=CC(=O)OCCCCCC | inactive | –
3 | C=C(C)C(=O)OCCC(F)(F)C(F)(F)C(F)(F)C(F)(F)C(F)(F)C(F)(F)F | inactive | –
4 | COCCCOc1cc(C[C@@H](C[C@H](N)[C@@H](O)C[C@H](C(=O)NCC(C)(C)C(N)=O)C(C)C)C(C)C)ccc1OC | inactive | –
5 | O=[N+]([O-])c1ccccc1CCO | inactive | –
6 | CCOC(=O)c1ccccc1C | inactive | –
7 | CC(C)(c1cc(Br)c(O)c(Br)c1)c1cc(Br)c(O)c(Br)c1 | 16.2 µM (active) and 36.3 µM (active) | –
8 | CO[C@@]1(NC(=O)C(C(=O)O)c2ccc(O)cc2)C(=O)N2C(C(=O)O)=C(CSc3nnnn3C)CO[C@@H]21 (stereo partly drawn) | inactive | –
9 | COC(C)(C)CCO | inactive | –
10 | CC(=O)CC/C=C(\C)CC/C=C(\C)CC/C=C(\C)CCC=C(C)C | inactive | –
11 | CO[C@@]1(NC(=O)CSC[C@@H](N)C(=O)O)C(=O)N2C(C(=O)O)=C(CSc3nnnn3C)CS[C@@H]21 | inactive | –
12 | COc1cc(S(N)(=O)=O)cc(C(=O)O)c1OC | inactive | –
13 | CC/C=C\CCOC(=O)CCCCC | inactive | –
14 | Cc1onc(-c2ccccc2)c1C(=O)Cl | inactive | –
15 | Cc1ccc(C(C)(C)C)cc1 | inactive | –
16 | O=C(O)C(=O)Nc1cccc(-c2nn[nH]n2)c1 | inactive | –
17 | CCN(Cc1cccc(S(=O)(=O)O)c1)c1ccccc1 | inactive | –
18 | CCNc1cc(O)ccc1C | inactive | –
19 | CC(C)CCCCCCCCCCCCCCC(=O)O | inactive | –
20 | CN(CCOc1ccc(CC2SC(=O)NC2=O)cc1)c1ccccn1 (stereo not drawn) | inactive | –
21 | [O-][n+]1ccc(Cl)cc1 | inactive | –
22 | CC(C)(C)CC(C)(C)c1ccc(Nc2ccc(C(C)(C)CC(C)(C)C)cc2)cc1 | – | -1.28% [at 5.99 µM]
23 | Nc1ncnc2c1ncn2[C@@H]1O[C@H](COP(=O)(O)O)[C@@H](O)[C@H]1O | inactive | –
24 | OCc1ccccc1O | inactive | –
25 | CC[C@]12CCCN3CCc4c(n(c5ccccc45)[C@@](O)(C(=O)OC)C1)[C@@H]32 | inactive | –
26 | CCCCCCCCCCC | inactive | –
27 | Cc1cc(O)c(Cl)cc1C | inactive | –

Row | Structure (SMILES) | Potency | activity change, negative = cytotoxicity
28 | Cc1c(O)cccc1C(=O)N[C@@H](CSc1ccccc1)[C@H](O)CN1C[C@H]2CCCC[C@H]2C[C@H]1C(=O)NC(C)(C)C | inactive | –
29 | CC(=O)OC/C=C/c1ccccc1 | inactive | –
30 | N#CCc1cccc(C(F)(F)F)c1 | 40.8 µM (active) | –
31 | CC(=O)N[C@@H](CC(C)C)C(=O)O | inactive | –
32 | Nc1ccncc1N | inactive | –
33 | Cc1cc(C)c(C)c(O)c1 | inactive | –
34 | CC(N)CN (stereo not drawn) | inactive | –
35 | COc1nc(N)nc2nc[nH]c12 | inactive | –
36 | NS(=O)(=O)c1ccccc1Cl | inactive | –
37 | C1=C\CC/C=C\CC/C=C\CC/1 | inactive | –
38 | CC(C)[C@H]1CC[C@@H](C)CC1=O | inactive | –
39 | Clc1nc2ccccc2s1 | inactive | –
40 | Cc1cc(N)no1 | inactive | –
41 | CC(CN1c2ccccc2Sc2ccccc21)N(C)C (stereo not drawn) | inactive | –
42 | CCCCCCCCSCCO | inactive | –
43 | C=CCn1cc[n+](C)c1 | inactive | –
44 | C[C@@H]1CCC[C@H](C)N1 | inactive | –
45 | CCN(CC)CCN | inactive | –
46 | OCCN1CCN(CCCN2c3ccccc3C=Cc3ccccc32)CC1 | inactive | –
47 | C=C(CC)C(=O)c1ccc(OCC(=O)O)c(Cl)c1Cl | inactive | –
48 | CCn1c2ccccc2c2ccccc21 | inactive | –
49 | CC(=O)CC(N)=O | inactive | –
50 | CCC(C)NC(N)=O (stereo not drawn) | inactive | –
51 | O=Cc1ccc([N+](=O)[O-])cc1 | inactive | –
52 | CCOC(=S)SSC(=S)OCC | inactive | –
53 | COc1cc(C(=O)N2CCOCC2)cc(OC)c1OC | inactive | –
